NLRP3 yeast inh – inhibitors of NALP3 inflammasome in yeast; 330,000 compounds, 0.39% hits; AID 2825; Yeast reconstituted NLRP3/ASC/caspase-1, beta-gal luminescence, 24 h; inhibition, % at 10 µM;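 active means inhibition of 50% or more; inactive means inhibition below 50%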
TIM10 inh – inhibits growth of TIM10 yeast strain; S. cerevisiae TIM10 strain growth, BacTiter-Glo luminescence, 24 h; inhibition, % at 10 µM; 330,000 compounds, 1.4% hits;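 active means inhibition of 40% or more at the single tested concentration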;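 further: wild-type TIM10 isogenic control strain grown at permissive 25 °C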
tim10-1 inh – tim10-1 yeast growth inhibition. 330,000 compounds, 2.2% hits. inhibition, % at 20 µM. S. cerevisiae tim10-1 ts strain growth, BacTiter-Glo, 24 h. AID 463190;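 active means inhibition of at least 40%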;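 further: mutant grown at 25 °C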
Yeast superoxide – caloric restriction mimetics inhibiting age-related superoxide in yeast; AID 2690; S. cerevisiae aged cells, superoxide DHE fluorescence; hits give low values; 330,000 compounds, 0.18% hits; superoxide response (% of plate mean), % at 10 µM;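 active means superoxide response under a set limit, about three screen SD below normal, cut at about 65% in these data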;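 further: yeast aged for seven days with compound at 30 °C before DHE staining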
tim23-1 inh – tim23-1 yeast growth inhibition; inhibition, % at 20 µM; S. cerevisiae tim23-1 growth, BacTiter-Glo luminescence, 24 h; AID 463212; 330,000 compounds, 1.3% hits;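 active means growth inhibition of the mutant yeast at or above 50%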;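 further: temperature-sensitive mutant grown at 25 °C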
TIM10 conf – confirmation of TIM10 yeast growth inhibitors; shares compounds with TIM10 inh; inhibition, % at 10 µM; 4,600 compounds, 63% hits; S. cerevisiae tim10 strain growth, BacTiter-Glo luminescence, 24 h;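 active means inhibition of yeast growth at or above a set limit in either of two replicates at 10 µM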; further: this counterscreen used the strain with wild-type TIM10
Numbers stand for hits; - = inactive; . = not tested or not shown. A selection: hits, their analogues and other compounds. The true share with any hit is near 3.8%.

SMILES	NLRP3 yeast inh	TIM10 inh	tim10-1 inh	Yeast superoxide	tim23-1 inh	TIM10 conf
CC(=O)N1CCOc2ccc(S(=O)(=O)N3CCC(C(=O)NCc4ccccc4)CC3)cc21	-	-	-	-	-	.
Cc1ccc(C)c(-c2cc(C(=O)Nc3nccs3)c3ccccc3n2)c1	-	46.9	-	-	-	42.1
C=C[C@@H](C)N(Cc1ccc(OC)cc1)S(=O)(=O)N(Cc1ccccc1)[C@H](C=C)C(C)C	-	-	-	-	-	.
COc1cccc(/C=N/n2c(C3CCCCC3)n[nH]c2=S)c1OC	-	-	-	-	-	.
CCOC(=O)COn1c(=O)c(-c2ccc(F)cc2)[n+]([O-])c2ccccc21	-	-	-	-	-	.
CCC(C)[C@H](NC(=O)N1CCCCC1)C(=O)OC (stereo partly specified)	-	-	-	-	-	.
COc1ccc(C2(O)CCN(CC(=O)Nc3nc(-c4ccccc4)cs3)CC2)cc1	-	52	-	-	-	43
Cc1cc(C(=O)COC(=O)CC2Sc3ccccc3NC2=O)c(C)n1-c1ccccc1 (stereo unspecified)	-	57.4	-	-	-	32.0
O=S(=O)(c1cccc(NC(=S)N2CCN(c3ccccc3F)CC2)c1)C(F)F	-	47	-	-	-	36
COCCn1c(C)cc(C(=O)COC(=O)c2c(C)nn(Cc3ccccc3)c2C)c1C	-	41	-	-	-	-
Cc1nc(S/C(C(=O)O)=C2/C(=O)Nc3ccccc32)n[nH]1	-	41	-	-	-	38
CCCC(=O)N1CCN(c2ccc(NC(=O)c3cccs3)cc2Cl)CC1	-	46	-	-	-	-
CSC1=C(C#N)C(=O)NC(c2ccc(Cl)cc2)S1 (stereo unspecified)	-	45.5	-	-	-	-
O=C(NNc1c(F)c(F)cc(F)c1F)c1cc2ccccc2oc1=O	-	-	-	-	-	.
CS(=O)(=O)c1nc(-c2ccccc2)cc(C(F)(F)F)n1	-	44.9	-	-	-	-
CC(C)CCNC(=O)C(c1ccc(O)cc1)N(Cc1ccco1)C(=O)CCC(=O)Nc1nccs1 (stereo unspecified)	-	-	-	-	-	.
Clc1ccc(-c2noc(CSc3nnc(-c4ccncc4)n3-c3ccccc3)n2)cc1	-	47.8	-	-	-	36.2
CCc1ccc(N2C(=O)C(Cl)=C(Nc3ccc(C(=O)N4CCCC4)cc3)C2=O)cc1	-	50.4	-	-	-	41.7
O=C(CSc1ccc2c(c1)OCCO2)Nc1cccnc1	-	-	-	-	-	.
COC(=O)CSCC(=O)Nc1nnc(-c2cccc(C)c2)s1	-	-	-	-	-	.
O=C1CCN(Cc2ccc([N+](=O)[O-])cc2)CCN1CCO	-	-	-	-	-	.
N/C(=N\OC(=O)Cc1ccc(Cl)cc1)c1ccccn1	-	-	-	-	-	.
O=C(CCS(=O)(=O)c1cccc2nsnc12)NCc1ccccc1Cl	-	-	-	-	-	.
CC(=O)C(Sc1nc(NC(C)(C)C)nc(N(C)C)n1)C(C)=O	-	43.8	-	-	-	-
COc1ccc(CC(NC(C)=O)C(=O)NC2CCN(C(=O)c3cc(OC)c(OC)c(OC)c3)CC2)cc1 (stereo unspecified)	-	-	-	-	-	.
SMILES	NLRP3 yeast inh	TIM10 inh	tim10-1 inh	Yeast superoxide	tim23-1 inh	TIM10 conf
Cc1csc(NC(=O)CS(=O)(=O)c2ccccc2)n1	-	-	-	-	-	.
COC(=O)C1(Cc2cc(-c3ccc(OC)cc3OC)no2)CCN(C(=O)OC(C)(C)C)CC1	-	-	-	-	-	.
N/C(Cc1cccc2ccccc12)=N\OC(=O)Cc1cccs1	-	49.1	-	-	-	37.8
NC(=O)CC(NC(=O)c1cccc(Br)c1)c1ccc(NCCN2CCOCC2)c([N+](=O)[O-])c1 (stereo unspecified)	-	42.8	-	.	-	-
COc1ccccc1/C=N/NC(=O)c1nnn(-c2nonc2N)c1-c1cccs1	-	-	-	-	-	.
Cc1cnc(C(=O)OCC(=O)N(Cc2ccccc2)C(C)(C)C)cn1	-	-	-	-	-	.
COCC(C)n1c(C)cc(C(=O)COC(=O)c2c(C)nn(-c3ccccc3)c2C)c1C (stereo unspecified)	-	43	-	-	-	-
O=c1[nH]cc([N+](=O)[O-])cc1Br	-	-	-	-	-	.
COCCn1c(=O)sc2ccccc2c1=O	-	-	-	-	-	.
Cc1c(CCC(=O)NCCCn2ccnc2)c(=O)oc2cc3oc4c(c3cc12)CCCC4	-	-	-	-	-	.
CCC(C)(C)n1nnnc1C(c1cccnc1)N1CCCc2ccccc21 (stereo unspecified)	-	40.2	-	-	-	36.9
COc1ccc(-c2oc3ncn(CCN4CCOCC4)c(=N)c3c2-c2ccc(OC)cc2)cc1	-	41.6	-	-	-	-
Oc1cccc2c(NC(=S)Nc3ccc(SC(F)F)cc3)cccc12	-	52.1	-	-	-	41.7
Nc1c(C(=O)Nc2ccccc2F)sc2nc(-c3ccco3)ccc12	-	41	-	-	-	-
Cc1ccc(S(=O)(=O)c2nc(-c3cccs3)oc2N2CCC(C(N)=O)CC2)cc1	-	-	-	-	-	.
O=C(Nc1ccc(N2CCN(c3ccc(C(F)(F)F)cn3)CC2)nc1)c1cccs1	-	-	-	-	-	.
CC1CC(C)CN(C(=O)CCCn2c(=S)[nH]c3ccccc3c2=O)C1 (stereo unspecified)	-	43	-	-	-	-
Cc1ccc2cc3cc(C(=O)NCCCN4CC(C)CC(C)C4)oc3nc2c1 (stereo unspecified)	-	61.4	-	-	-	-
CS(=O)(=O)c1cccc(C(=O)OCC(=O)NCc2cccs2)c1	-	72	-	-	-	-
CC(C)c1ccc(NC(=O)[C@H]2CSCN2C(=O)[C@@H]2CCC(=O)N2)cc1	-	-	-	-	-	.
O=C(C1=C(O)C(=O)N(CC2CCCO2)C1c1ccccc1F)c1ccco1 (stereo unspecified)	-	-	-	-	-	.
CCCCCn1c(CNC(=O)c2cccs2)nc2ccccc21	-	-	-	-	-	.
CCOc1ccc(-c2ccc(SCC(=O)NC3CCCCC3)nn2)cc1	-	-	-	-	-	.
CCCn1cc(NC(=O)c2cc(-c3ccccc3)on2)cn1	-	42.8	-	-	-	41.5
COC(=O)C1CCN(S(=O)(=O)c2ccc(Br)s2)CC1	-	-	-	-	-	.
CC(C)c1c(C(=O)N/N=C/c2cccc(OCc3ccc(F)cc3)c2)nnn1-c1nonc1N	-	-	-	-	-	.
O=[N+]([O-])c1ccc2c(OCc3nnc(-c4ccccc4Br)o3)ncnc2c1	-	44.6	-	-	-	30.6
Nc1nc2nc(-c3ccccc3)cc(C(F)(F)F)c2s1	-	47.2	-	-	-	39.5
